Source: the supplement of paper PMC12645437, “Orthogonal IMiD-Degron Pairs Induce Selective Protein Degradation in Cells” (ACS Chemical Biology, 2025)
Whole data set: some 8,300 sequences, median “log2 fold change of degron read counts, EGFP-low vs EGFP+ sorted cells (limma voom), compound-induced degradation” near -1.1, cut for the highest 2% near 3.2. The entries come from a sample that favours the highest values as a whole.

Molecular target: T1, CRBN, Q96SW2
T1 chain: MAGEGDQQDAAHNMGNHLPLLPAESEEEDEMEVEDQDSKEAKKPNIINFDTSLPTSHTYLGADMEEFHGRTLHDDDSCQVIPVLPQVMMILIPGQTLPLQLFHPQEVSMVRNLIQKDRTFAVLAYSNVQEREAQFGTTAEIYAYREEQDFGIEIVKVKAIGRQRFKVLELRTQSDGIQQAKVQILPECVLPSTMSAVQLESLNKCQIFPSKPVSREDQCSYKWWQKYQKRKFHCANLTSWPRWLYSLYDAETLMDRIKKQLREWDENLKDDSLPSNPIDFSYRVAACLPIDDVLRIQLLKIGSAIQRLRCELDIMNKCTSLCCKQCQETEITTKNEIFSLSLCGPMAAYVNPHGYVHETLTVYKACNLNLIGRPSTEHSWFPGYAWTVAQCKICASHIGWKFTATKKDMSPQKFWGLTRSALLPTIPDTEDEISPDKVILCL
Assay: log2 fold change of degron read counts, EGFP-low vs EGFP+ sorted cells (limma voom), compound-induced degradation; higher = more compound-induced degradation of the degron-EGFP fusion; degrons are variants of IKZF1/3 zinc finger 2; compound dose not given here
Conditions: Jurkat, 18 h

[1] = compound: compound 19 (5-tert-butyl-thalidomide)
[2] = compound: compound 22 (5-morpholino-thalidomide)
[3] = compound: compound 33 (diphenyl IMiD analogue)
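Further: pooled lentiviral library of zinc finger degron-EGFP fusions in mCherry-positive Jurkat cells, FACS-sorted after compound exposure, with degron abundance counted by next-generation sequencing.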

Sequence	log2 fold change of degron read counts [1]	log2 fold change of degron read counts [2]	log2 fold change of degron read counts [3]	log2 fold change of degron read counts (compound: thalidomide)
FLCEVCGAEFTQKGNLLRHIKL [46F_47L_49E_50V_52G_53A_54E_55F_67L_, Q9UKT9]	0.493	-1.2	0.235	1.01
FYCPICGRSFTQKGNLLRHIKL [46F_47Y_49P_50I_52G_53R_54S_55F_67L_, Q9UKT9]	-1.81	-2.36	-1.67	-2.4
FHCNQCGHYFTQKGNLLRHIKL [46F_47H_49N_50Q_52G_53H_54Y_55F_67L_, Q9UKT9]	-2.17	-2.71	-2.16	-1.62
FYCPICGRMFTQKGNLLRHIKL [46F_47Y_49P_50I_52G_53R_54M_55F_67L_, Q9UKT9]	-0.787	-1.23	-0.675	-1.57
FGCEVCGARFTQKGNLLRHIKL [46F_47G_49E_50V_52G_53A_54R_55F_67L_, Q9UKT9]	3.86	2.74	-0.6	1.27
FNCEVCGARFTQKGNLLRHIKL [46F_47N_49E_50V_52G_53A_54R_55F_67L_, Q9UKT9]	2.12	0.955	-0.805	0.249
FGCEVCGALFTQKGNLLRHIKL [46F_47G_49E_50V_52G_53A_54L_55F_67L_, Q9UKT9]	2.18	0.893	1.4	-0.493
FACEVCGALFTQKGNLLRHIKL [46F_47A_49E_50V_52G_53A_54L_55F_67L_, Q9UKT9]	1.98	-0.613	-0.457	-1.05
FLCEVCGARFTQKGNLLRHIKL [46F_47L_49E_50V_52G_53A_54R_55F_67L_, Q9UKT9]	-0.109	-1.35	-0.123	2.09
FACEVCGARFTQKGNLLRHIKL [46F_47A_49E_50V_52G_53A_54R_55F_67L_, Q9UKT9]	3.91	3.03	-0.415	1.17
FVCEVCGARFTQKGNLLRHIKL [46F_47V_49E_50V_52G_53A_54R_55F_67L_, Q9UKT9]	1.35	2.78	0.984	3.25
FKCEVCGARFTQKGNLLRHIKL [46F_47K_49E_50V_52G_53A_54R_55F_67L_, Q9UKT9]	-1.76	-3.02	-3.44	-1.87
FACEVCGADFTQKGNLLRHIKL [46F_47A_49E_50V_52G_53A_54D_55F_67L_, Q9UKT9]	1.11	-1.42	-1.53	-1.97
FQCEVCGARFTQKGNLLRHIKL [46F_47Q_49E_50V_52G_53A_54R_55F_67L_, Q9UKT9]	-0.109	1.95	1.42	3.71
FMCEVCGARFTQKGNLLRHIKL [46F_47M_49E_50V_52G_53A_54R_55F_67L_, Q9UKT9]	0.167	-0.178	1.48	1.48
FGCEVCGADFTQKGNLLRHIKL [46F_47G_49E_50V_52G_53A_54D_55F_67L_, Q9UKT9]	-1.71	-2.17	-0.906	-1.3
